The target in this test is Albumin (Bos taurus) (UniProt P02769). Description: compounds binding labelled BSA control protein – biochemical, small-molecule microarray, Alexa647 label, 635/667 nm fluorescence, artefact control for SMM control protein annotation, profiling panel (AID 1118).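 Further: score merges 667 nm emission intensity and signal-to-noise per printed compound spot.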 As to conditions: BSA-A647 binding, fluorescence 635 nm, higher = more signal.
Albumin (Bos taurus), sequence (P02769 whole entry, looked up): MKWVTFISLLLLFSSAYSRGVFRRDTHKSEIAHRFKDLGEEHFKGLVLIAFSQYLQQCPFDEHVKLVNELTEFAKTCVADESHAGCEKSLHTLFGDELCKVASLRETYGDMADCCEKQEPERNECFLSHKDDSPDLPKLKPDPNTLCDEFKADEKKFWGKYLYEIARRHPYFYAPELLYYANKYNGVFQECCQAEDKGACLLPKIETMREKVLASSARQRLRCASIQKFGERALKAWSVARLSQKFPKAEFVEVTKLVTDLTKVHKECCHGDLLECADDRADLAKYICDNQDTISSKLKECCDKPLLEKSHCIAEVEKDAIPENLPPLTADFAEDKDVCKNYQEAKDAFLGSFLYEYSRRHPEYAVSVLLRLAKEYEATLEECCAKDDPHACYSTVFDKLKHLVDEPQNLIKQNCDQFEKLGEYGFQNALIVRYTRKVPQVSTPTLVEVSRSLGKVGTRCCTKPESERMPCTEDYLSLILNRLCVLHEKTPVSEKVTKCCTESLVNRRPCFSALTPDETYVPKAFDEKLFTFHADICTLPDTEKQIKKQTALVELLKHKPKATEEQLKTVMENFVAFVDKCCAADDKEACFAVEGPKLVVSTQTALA
Consider `C[C@@H]1ON(c2ccccc2)[C@H](c2ccccc2)[C@H]1C(=O)O`, for which the composite z-score was -0.189.
In turn, `C[C@]1(C(=O)O)c2ccccc2C(=O)N(Cc2cc(F)cc(C(F)(F)F)c2)[C@H]1c1ccc(CO)cc1` yielded a composite z-score of 0.286.
`COCCOC(=O)N1C(=O)[C@@]2(c3cc(C#CCCO)ccc31)[C@H](c1ccccc1OCCO)N1[C@H](c3ccccc3)[C@H](c3ccccc3)OC(=O)[C@H]1[C@@H]2C(N)=O`: the composite z-score was -0.0956.
`O=C1[C@H]2C=C(I)[C@H](C[C@@H]2OCCCCCCO)[C@@]12CO2` showed a composite z-score of 0.683.
`C=CCOC(=O)[C@@H]1[C@H]2C(=O)O[C@H](c3ccccc3)[C@H](c3ccccc3)N2[C@H](c2ccc(OCCOC(=O)[C@H]3C[C@H]4C(=O)N[C@@H](CCCCN(C)C)C(=O)N4[C@H]3c3ccc(O)cc3)cc2)[C@@]12C(=O)Nc1ccc(I)cc12`: the composite z-score was -0.839.
The compound `O=C(NCc1ccccc1)[C@@H]1c2ccccc2C(=O)N(Cc2cc(C(F)(F)F)cc(C(F)(F)F)c2)[C@H]1c1ccc(CO)cc1` returned a composite z-score of -0.432.
The figure for `CCCC[C@H]1C[C@@H]1[C@@H]1N(C(C)=O)[C@H](c2cccc(OC)c2)CC12CC2` is 0.219; for `CCOC(=O)C1=CCC(c2cc3ccccc3[nH]2)N(CCN2CC(C(=O)OCC)=CCC2c2cc3ccccc3[nH]2)C1` (stereo not given) it is 0.656; for `C=C(CCCC)/C(=C/C[C@H](OC(C)=O)c1cccc(OCCO)c1)c1cnc2ccccc2c1` it is -0.0372.
Turning to `CCCN1C(=O)[C@@]2(c3ccc([N+](=O)[O-])cc3)CC(=O)N(CC34CC5CC(CC(C5)C3)C4)[C@@H]2c2ccc(CO)cc21`, the composite z-score was 0.391.
To `COc1ccc(C(O)C2C=CC3C(=O)N(c4ccccc4)C(=O)C3N2Nc2ccc(C#N)cc2)cc1OCc1ccccc1` (stereo not given) belongs 1.06; to `CC(C)NC(=O)[C@@]1(c2ccc([N+](=O)[O-])cc2)CC(=O)N(CC23CC4CC(CC(C4)C2)C3)[C@@H]1c1ccc(CO)cc1`, 0.0436.
Regarding `CC1=C([C@H](O)CCc2ccccc2)[C@H](CO)n2c(=O)n(-c3ccccc3)c(=O)n2C1`, the composite z-score is -0.348.
`O=C(NC1CC1)[C@@H]1c2ccccc2C(=O)N(Cc2cc(C(F)(F)F)cc(C(F)(F)F)c2)[C@H]1c1ccc(CO)cc1` registered a composite z-score of -0.148.
To `COC(=O)[C@@]1(Cc2ccccc2)N=C(c2ccc(OCCCO)cc2)O[C@H]1c1ccccc1CN=[N+]=[N-]` belongs -0.158; to `O=C1c2ccccc2[C@@]2(Cc3ccccc3N(Cc3ccccc3)C2=O)[C@H](c2ccc(CO)cc2)N1Cc1ccccc1Cl`, 0.705.
`CC(C)C[C@H]1NC(=O)C([C@@H](C)OCc2ccccc2)NC(=O)[C@@]23C(=O)N[C@@H](Cc4ccccc4)C2[C@H](C)[C@@]2(C)O[C@H]2C3/C=C/C/C=C\CNC1=O` (stereo not given in full) gave a composite z-score of 0.616.
`CC(C)=CCCC(C)=CC(O)C1C=CC2C(=O)NC(=O)C2N1Nc1ccc(Cl)cc1Cl` (stereo not given) returned a composite z-score of 0.909.
In turn, `CCCCC(=C=CC[C@H](O)c1ccc(CO)o1)CCO` returned a composite z-score of 0.86.
To `CCOC(=O)C1=CC[C@@H](c2ccccc2)N(S(=O)(=O)c2ccc(C)cc2)[C@H]1c1ccccc1I` belongs 0.856.
`[N-]=[N+]=Nc1ccccc1[C@@H]1OC(c2ccc(OCCCO)cc2)=N[C@]1(CCS(=O)(=O)c1ccccc1)C(=O)NCC(O)CO` (stereo not given in full) displayed a composite z-score of 0.91.
Compound `N#Cc1ccc(NN2C(C(O)C3CC=CCC3)C=CC3C(=O)N(c4ccccc4)C(=O)C32)cc1` (stereo not given) came in with a composite z-score of 1.03.
`CC(C)C[C@@H]1NC(=O)[C@@]23C(=O)N[C@@H](Cc4ccccc4)C2[C@H](C)[C@@]2(C)O[C@H]2C3/C=C/C/C=C\CNC(=O)CNC1=O` (stereo not given in full) displayed a composite z-score of 0.0829.
To `COc1ccc([Si](C)(C)[C@H]2[C@H](CC(=O)N3CCC[C@H]3CO)O[C@@]3(C(=O)N(Cc4ccc(N5CCCCC5=O)cc4)c4ccccc43)[C@@H]2C)cc1` belongs 0.664.
To `C=CCC(OC(C)=O)[C@@H]1[C@@H](N(Cc2cccc3ccccc23)C(=O)Cc2ccc(OC)cc2)c2cc(OCCCO)ccc2N1C(=O)c1ccc2ccccc2c1` (stereo not given in full) belongs 0.226; to `NC(=O)NCC#Cc1ccc2c(c1)[C@]1(C(=O)N2)[C@H](c2ccc(OCCO)cc2)N2[C@H](c3ccccc3)[C@H](c3ccccc3)OC(=O)[C@H]2[C@@H]1C(=O)O`, 0.544.
With `O=C1O[C@H](c2ccccc2)[C@H](c2ccccc2)N2[C@H]1[C@@H](C(=O)N1CCN(c3ncccn3)CC1)[C@]1(C(=O)Nc3ccc(C#CCCO)cc31)[C@H]2c1ccc(O)cc1`, the composite z-score was 0.627.
Compound `C=C(CCCC)/C(=C/C[C@H](OC(=O)c1ccncc1)c1cccc(OCCO)c1)c1cnc2ccccc2c1` showed a composite z-score of 0.677.
`O=C(N1CCOCC1)[C@@]1(Cc2ccccc2)COC(c2ccc(OCCCO)cc2)=N1` gave a composite z-score of 1.
To `C=CCC(OC(C)=O)[C@@H]1[C@@H](N(Cc2ccc(-c3cccc(C(F)(F)F)c3)o2)C(=O)c2ccc(-c3ccccc3)cc2)c2cc(OCCCO)ccc2N1C(=O)c1ccc2ccccc2c1` (stereo not given in full) belongs -0.192.
`[N-]=[N+]=NCc1ccccc1[C@@H]1OC(c2ccc(OCCCO)cc2)=N[C@]1(Cc1ccccc1N=[N+]=[N-])C(=O)NCC(O)CO` (stereo not given in full) came in with a composite z-score of 0.98.
In turn, `CCCNC(=O)[C@@]1(c2ccc([N+](=O)[O-])cc2)CC(=O)N(C(C)C)[C@@H]1c1ccc(CO)cc1` yielded a composite z-score of 0.667.
Take `CC(C)N1C(=O)C[C@@](C(=O)NCCN2CCOCC2)(c2ccc([N+](=O)[O-])cc2)[C@H]1c1ccc(CO)cc1`: the composite z-score came to 0.408.
To `CCCC[C@H]1OB(O)C[C@H]2C1=C(COc1ccccc1)C[C@H]1C(=O)C=CC(=O)[C@H]12` belongs -0.339.
Take `CC(C)[Si](C#CCCc1ccccc1)(O[C@H](c1ccccc1)c1cn(Cc2ccccc2)nn1)C(C)C`: the composite z-score turned out to be 0.246.

Source of the values: PubChem BioAssay.
